Calls of active or inactive are those of the source.

Assay [1] relates to Plasmodium falciparum Sir2 (PF13_0152, Sir2A). Nature of the assay: Plasmodium falciparum Sir2A binding compounds – biochemical, small-molecule microarray, 635 nm fluorescence, primary screen (AID 1098).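 Further: score merges spot fluorescence intensity with its signal-to-noise ratio.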 As to conditions: fluorescence 635 nm, higher = more signal.
Assay [2] can be described thus: probe aDKK1 binding to arrayed compounds – biochemical, biotinylated probe, 635/667 nm fluorescence, primary screen (AID 1099).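 Further: score merges 667nm spot fluorescence with signal to noise across triplicate slides.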 As to conditions: small-molecule microarray, higher = more signal.
Assay [3] in a line: probe aCHRDL2 binding to arrayed compounds – biochemical, biotinylated probe, 635/667 nm fluorescence, primary screen (AID 1100). As to conditions: small-molecule microarray, higher = more signal.
Assay [4] can be described thus: change in splice reporter luminescence, either direction, cell-based, HEK293, spliceosome inhibition project, primary screen (AID 1101).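 Further: HEK293 cells carrying a splicing-competent luciferase reporter gene; test concentration not given here.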 Conditions: HEK293 splicing luciferase reporter, 24 h, higher = more signal, called active from +8 up or from −8 down. A general note: In a reporter assay the amount or activity of a reporter protein is the signal.
The target in assay [5] is Fibroblast growth factor 10 (Homo sapiens) (UniProt O15520). Description: compounds binding fibroblast growth factor 10 – biochemical, small-molecule microarray, 635 nm fluorescence, primary screen (AID 1102). As to conditions: FGF10 binding, fluorescence 635 nm, higher = more signal.
Fibroblast growth factor 10 (Homo sapiens), sequence (O15520 whole entry, looked up): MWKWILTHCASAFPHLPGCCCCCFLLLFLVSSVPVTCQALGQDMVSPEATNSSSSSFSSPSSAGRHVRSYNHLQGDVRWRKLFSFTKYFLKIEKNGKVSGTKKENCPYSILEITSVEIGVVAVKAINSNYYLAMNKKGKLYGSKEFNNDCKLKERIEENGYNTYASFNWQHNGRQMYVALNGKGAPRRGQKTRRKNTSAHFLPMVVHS
Assay [6] deals with glycogen synthase kinase-3 (GSK3A per assay name; protocol says GSK3B). Description: compounds binding glycogen synthase kinase-3 – biochemical, small-molecule microarray, 635 nm fluorescence, GSK3A, primary screen (AID 1103). Further: the record names both GSK3A and GSK3B. As to conditions: fluorescence 635 nm, higher = more signal.
Assay [7] has as its target Epidermal growth factor receptor (Homo sapiens) (UniProt P00533). Nature of the assay: compounds binding epidermal growth factor receptor – biochemical, small-molecule microarray, 635 nm fluorescence, primary screen (AID 1104).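 Further: score merges 667 nm emission intensity with spot signal to noise over triplicate slides.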 Conditions: EGFR binding, higher = more signal.
Assay [8] concerns the target Follistatin-related protein 3 (Homo sapiens) (UniProt O95633). Nature of the assay: compounds binding follistatin-related protein 3 – biochemical, small-molecule microarray, 635 nm fluorescence, primary screen (AID 1105).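 Further: score merges emission near 667 nm and signal to noise per printed spot across three slides.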 As to conditions: FSTL3 binding, higher = more signal.
Assay [9] addresses Dickkopf-related protein 1 (Homo sapiens) (UniProt O94907). Nature of the assay: small molecules binding DKK1 protein – biochemical, small-molecule microarray, 635 nm fluorescence scan, primary screen (AID 1106).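 Further: score merges emission near 667 nm with signal to noise over three replicate slides.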 As to conditions: higher = more signal.
Assay [10] relates to Inhibin beta A chain (activin A). Nature of the assay: small molecules binding activin A – biochemical, small-molecule microarray, 635 nm fluorescence scan, primary screen (AID 1107).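 Further: mouse activin A protein probed at 4.33 µg/mL on printed slides; score merges bound-protein fluorescence near 667 nm with spot signal-to-noise.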 As to conditions: INHBA, higher = more signal.
The subject of assay [11] is Human papillomavirus type 1a protein E7 (residues 44-93). Nature of the assay: small molecules binding HPV E7 44-93 – biochemical, small-molecule microarray, residues 44-93, 635 nm fluorescence, primary screen (AID 1108).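 Further: E7 fragment applied at 1 µg/mL in TBST for 1 h at 4 C; score combines spot fluorescence with its signal to noise ratio.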 As to conditions: fluorescence 635 nm, higher = more signal.
A short description of assay [12]: hepatitis C replication reporter changes, two-sided – Huh7 cells, luciferase reporter, HCV replication inhibitor project, primary screen (AID 1109).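 Further: huh7 hepatoma cells harbouring a luciferase neomycin HCV replicon reporter; luciferase luminescence as measure of HCV replicon replication; test concentration not given here.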 As to conditions: Huh7 HCV replicon luciferase reporter, 48 h; higher = more signal.
The target of assay [13] is Left-right determination factor 2 (Homo sapiens) (UniProt O00292). Nature of the assay: small molecules binding LEFTY2 protein – biochemical, small-molecule microarray, 635 nm fluorescence scan, primary screen (AID 1110). Conditions: higher = more signal.
Left-right determination factor 2 (Homo sapiens), sequence (O00292 whole entry, looked up): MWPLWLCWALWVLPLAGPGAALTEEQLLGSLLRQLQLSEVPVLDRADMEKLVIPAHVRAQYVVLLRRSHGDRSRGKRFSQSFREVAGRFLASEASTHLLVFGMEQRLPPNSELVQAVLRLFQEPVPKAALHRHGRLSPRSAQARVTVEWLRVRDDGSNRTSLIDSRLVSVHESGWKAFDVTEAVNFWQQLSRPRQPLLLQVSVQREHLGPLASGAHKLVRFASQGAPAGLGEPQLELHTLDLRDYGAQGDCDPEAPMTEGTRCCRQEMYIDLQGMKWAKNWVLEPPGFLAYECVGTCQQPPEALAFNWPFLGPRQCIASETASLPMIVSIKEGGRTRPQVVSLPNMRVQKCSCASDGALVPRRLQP
The target in assay [14] is Calmodulin-1 (Homo sapiens) (UniProt P0DP23). Description: small molecules binding calmodulin-1 with EGTA – biochemical, small-molecule microarray, Cy5-labelled CALM1, profiling panel (AID 1111).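 Further: labelled calmodulin applied in Tris saline Tween buffer holding calcium plus EGTA and DTT.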 Conditions: Cy5-CALM1 binding fluorescence, higher = more signal.
Assay [15] shares this target. Description: small molecules binding Ca-loaded calmodulin-1 – biochemical, small-molecule microarray, Cy5-labelled CALM1, plus calcium, artefact control for SMM control-protein annotation, profiling panel (AID 1112).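 Further: score merges spot fluorescence with signal to noise from triplicate slides.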 As to conditions: Cy5-CALM1 binding fluorescence, higher = more signal.
A short description of assay [16]: probe aWnt5a binding to arrayed compounds – biochemical, biotinylated probe, 635/667 nm fluorescence, primary screen (AID 1113).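 Further: score merges 667 nm fluorescence intensity with signal-to-noise per printed feature.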 Conditions: small-molecule microarray, higher = more signal.
Assay [17] is described as follows: probe aShh binding to arrayed compounds – biochemical, biotinylated probe, 635/667 nm fluorescence, primary screen (AID 1114).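 Further: probe is biotin-labelled aShh protein from a stem cell growth factor screen; measures binding of labelled protein to compounds printed on the slide; score merges feature fluorescence at 667 nm with signal-to-noise.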 Conditions: small-molecule microarray, higher = more signal.
Assay [18] can be described thus: probe aNog binding to arrayed compounds – biochemical, biotinylated probe, 635/667 nm fluorescence, primary screen (AID 1115).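 Further: probe is biotinylated aNog protein used at 0.15 µg/mL for 1 h at 4 C; z-score combines 667 nm fluorescence of each spot with its signal to noise.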 As to conditions: small-molecule microarray, higher = more signal.
Assay [19] deals with Torsin-1A-interacting protein 1 (Homo sapiens) (UniProt Q5JTV8). Description: compound microarray binding of lysate hLAP1 – cell lysate, small-molecule microarray, COS7 lysate, 635/667 nm fluorescence, primary screen (AID 1116). As to conditions: 635 nm fluorescence, higher = more signal.
Torsin-1A-interacting protein 1 (Homo sapiens), sequence (Q5JTV8 whole entry, looked up): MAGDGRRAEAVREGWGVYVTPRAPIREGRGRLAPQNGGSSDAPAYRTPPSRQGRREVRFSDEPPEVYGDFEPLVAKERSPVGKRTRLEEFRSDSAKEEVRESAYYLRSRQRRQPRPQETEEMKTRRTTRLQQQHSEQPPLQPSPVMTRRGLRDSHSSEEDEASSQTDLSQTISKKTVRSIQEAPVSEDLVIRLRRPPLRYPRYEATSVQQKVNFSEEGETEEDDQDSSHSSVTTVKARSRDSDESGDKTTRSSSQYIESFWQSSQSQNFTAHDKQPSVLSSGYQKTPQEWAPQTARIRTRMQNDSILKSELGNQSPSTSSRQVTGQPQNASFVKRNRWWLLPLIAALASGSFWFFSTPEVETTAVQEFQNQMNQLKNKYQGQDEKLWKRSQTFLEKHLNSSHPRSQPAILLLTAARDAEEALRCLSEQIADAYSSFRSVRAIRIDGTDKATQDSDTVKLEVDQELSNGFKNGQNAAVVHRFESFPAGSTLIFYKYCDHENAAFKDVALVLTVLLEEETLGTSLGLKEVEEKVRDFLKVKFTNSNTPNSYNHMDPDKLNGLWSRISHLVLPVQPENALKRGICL
For assay [20], the target named is Alpha-bungarotoxin (Bungarus multicinctus) (UniProt P60615). Description: compounds binding labelled alpha-BTX control protein – biochemical, small-molecule microarray, Alexa647 label, 635/667 nm fluorescence, artefact control for SMM control protein annotation, profiling panel (AID 1117). As to conditions: alpha-BTX-A647 binding fluorescence, higher = more signal.
Alpha-bungarotoxin (Bungarus multicinctus), sequence (P60615 whole entry, looked up): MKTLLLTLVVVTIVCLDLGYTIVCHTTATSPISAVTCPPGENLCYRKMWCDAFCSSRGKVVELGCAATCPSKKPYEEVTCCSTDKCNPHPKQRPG

Epidermal growth factor receptor (Homo sapiens), sequence (P00533 whole entry, looked up): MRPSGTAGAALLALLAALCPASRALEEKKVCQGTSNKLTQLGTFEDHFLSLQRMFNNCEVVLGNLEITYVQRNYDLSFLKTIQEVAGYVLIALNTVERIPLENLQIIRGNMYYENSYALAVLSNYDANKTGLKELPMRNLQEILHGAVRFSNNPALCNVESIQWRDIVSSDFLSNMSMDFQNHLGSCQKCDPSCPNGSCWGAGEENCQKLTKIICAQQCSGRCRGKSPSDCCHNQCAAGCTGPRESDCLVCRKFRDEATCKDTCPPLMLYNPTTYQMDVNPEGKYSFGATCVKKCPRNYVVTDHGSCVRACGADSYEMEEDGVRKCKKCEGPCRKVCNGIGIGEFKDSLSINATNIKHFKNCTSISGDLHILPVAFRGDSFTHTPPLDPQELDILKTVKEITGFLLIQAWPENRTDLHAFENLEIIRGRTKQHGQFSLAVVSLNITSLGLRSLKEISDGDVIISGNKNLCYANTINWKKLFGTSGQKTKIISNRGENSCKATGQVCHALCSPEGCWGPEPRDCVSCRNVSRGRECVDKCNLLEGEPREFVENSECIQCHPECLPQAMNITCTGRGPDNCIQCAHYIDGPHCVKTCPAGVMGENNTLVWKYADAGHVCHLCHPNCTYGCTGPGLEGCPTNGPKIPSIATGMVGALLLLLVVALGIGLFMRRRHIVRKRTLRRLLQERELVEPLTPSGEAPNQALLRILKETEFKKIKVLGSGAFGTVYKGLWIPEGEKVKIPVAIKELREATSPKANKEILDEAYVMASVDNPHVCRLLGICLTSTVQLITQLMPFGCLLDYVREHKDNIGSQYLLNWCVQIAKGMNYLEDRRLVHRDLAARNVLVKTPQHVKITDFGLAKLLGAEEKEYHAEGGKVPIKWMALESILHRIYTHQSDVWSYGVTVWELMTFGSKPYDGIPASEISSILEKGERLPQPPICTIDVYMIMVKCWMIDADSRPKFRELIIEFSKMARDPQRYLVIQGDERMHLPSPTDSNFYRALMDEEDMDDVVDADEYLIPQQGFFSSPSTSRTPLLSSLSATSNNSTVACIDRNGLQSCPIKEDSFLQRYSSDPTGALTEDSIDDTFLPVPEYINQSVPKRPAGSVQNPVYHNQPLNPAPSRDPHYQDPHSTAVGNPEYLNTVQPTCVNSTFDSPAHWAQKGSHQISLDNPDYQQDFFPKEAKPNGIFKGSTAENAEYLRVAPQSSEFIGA
Dickkopf-related protein 1 (Homo sapiens), sequence (O94907 whole entry, looked up): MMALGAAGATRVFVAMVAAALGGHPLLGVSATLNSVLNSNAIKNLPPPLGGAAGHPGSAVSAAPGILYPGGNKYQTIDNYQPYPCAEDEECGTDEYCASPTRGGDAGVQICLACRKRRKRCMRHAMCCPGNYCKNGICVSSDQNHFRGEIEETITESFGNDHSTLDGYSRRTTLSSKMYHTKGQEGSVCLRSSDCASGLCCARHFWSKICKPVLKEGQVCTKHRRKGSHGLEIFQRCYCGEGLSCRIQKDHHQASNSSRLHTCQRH
Follistatin-related protein 3 (Homo sapiens), sequence (O95633 whole entry, looked up): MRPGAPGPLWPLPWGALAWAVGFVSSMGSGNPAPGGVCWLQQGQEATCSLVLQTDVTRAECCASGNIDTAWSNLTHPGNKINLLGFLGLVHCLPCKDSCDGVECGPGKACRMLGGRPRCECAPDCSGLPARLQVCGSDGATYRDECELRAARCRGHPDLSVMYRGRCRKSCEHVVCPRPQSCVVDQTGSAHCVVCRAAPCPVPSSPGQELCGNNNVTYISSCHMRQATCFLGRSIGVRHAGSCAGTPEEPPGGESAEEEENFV

For `O=C1OCCC/C=C\[C@H]2OC34C=CCN(c5ccc6ccccc6c5)C(=O)[C@H]3N(CCCO)C(=O)[C@@H]4C12` (stereo not given in full), the composite z-score in assay [1] was 0.548; in assay [2] it was -0.326; in assay [3], 0.445; in [5], -0.365; in [6], -0.216; in assay [7], -0.315. For the same molecule, the composite z-score was -0.451 in assay [8]; -1.31 in assay [9]; 0.479 in [10]; -0.148 in assay [11]; -0.548 in [13]; -0.371 in assay [14]. In addition, the composite z-score in [15] was 0.0048; in [16] it was -0.124; in [17] it was 0.184; in [18], 0.0014; in [19], -0.387; in assay [20] it was -0.766. Moreover, the z-score in assay [4] was 0.752 (inactive); in assay [12], -0.0935.

As for `COCCOC(=O)N1C(=O)[C@@]2(c3cc(C#Cc4ccc(OC)cc4)ccc31)[C@H](c1ccc(OCCO)cc1)N1[C@H](c3ccccc3)[C@H](c3ccccc3)OC(=O)[C@H]1[C@@H]2C(=O)Nc1nc2ccccc2s1`, the composite z-score in assay [1] is 0.181; in assay [2], 0.636; in [3], 0.533; in assay [5], 1.06; in assay [6] it was 0.506; in assay [7], 0.397. The composite z-score amounted to 0.805 in assay [8]; 0.154 in assay [9]; 0.598 in [10]; 1.34 in assay [11]; 0.225 in [13]; 1.91 in [14]. Besides, the composite z-score came to 0.487 in assay [15]; 0.0017 in [16]; 1.52 in assay [17]; 0.0044 in assay [18]; 0.699 in [19]; 0.885 in assay [20]. Also, the z-score in [4] was -0.697 (inactive); in assay [12], -1.54.

Regarding `[N-]=[N+]=NCc1ccccc1C[C@]1(C(=O)N2CCOCC2)COC(c2ccc(OCCCO)cc2)=N1`, the composite z-score in assay [1] was 0.947; in assay [2], 1.05; in assay [3], 1.05; in [5] it was 0.396; in assay [6], 0.935; in [7], -0.505. In addition, the composite z-score in assay [8] is 0.0724; in assay [9] it was -0.921; in assay [10], 0.983; in assay [11] it was 1.01; in [13], -0.305; in [14] it was 2.35. In addition, the composite z-score in assay [15] amounted to 0.822; in assay [16] it was 0.168; in [17] it was 0.0326; in [18], 1.87; in [19], 2.22; in assay [20] it was 0.326. Moreover, the z-score was -0.363 (inactive) in assay [4] and -1.54 in [12].

Take `C=CCN1C(=O)[C@]2(O[C@H](CCO)[C@@H]([Si](C)(C)c3ccc(OC)cc3)[C@@H]2C)c2cc(NC(=O)c3ccc(OC)cc3)ccc21`: the composite z-score in assay [1] is 0.527; in [2], -0.19; in [3], -0.525; in assay [5], 0.468; in assay [6], 0.448; in assay [7] it was 0.484. Also, the composite z-score in [8] turned out to be 1.23; in assay [9] it was 0.682; in assay [10], 0.982; in assay [11] it was 1.12; in assay [13], 0.391; in assay [14], 0.0503. Besides, the composite z-score was 0.631 in assay [15]; -0.102 in assay [16]; -0.0553 in assay [17]; -0.0184 in [18]; 0.336 in assay [19]; 0.732 in assay [20]. In addition, the z-score was -2.1 (inactive) in assay [4] and -5.1 in [12].

Take `C=C(C)[C@@H]1CC=C(C(O)C2C=CC3C(=O)N(c4ccccc4)C(=O)C3N2Nc2ccc(C#N)cc2)CC1` (stereo not given in full): the composite z-score in [1] was 1.31; in assay [2], 0.327; in [3], 1.15; in [5], 0.997; in assay [6] it was 1.31; in assay [7], 0.628. Further, the composite z-score is 1.34 in assay [8]; -0.0273 in assay [9]; 0.749 in assay [10]; 1.47 in assay [11]; 0.0506 in [13]; 1.75 in assay [14]. Also, the composite z-score in assay [15] was 0.424; in assay [16], -0.0431; in assay [17] it was 0.0469; in [18], 1.5; in [19] it was -0.243; in [20], 1.92. Moreover, the z-score in [4] is 0.857 (inactive); in assay [12], -0.768.

As for `CCOC(=O)C1=CC[C@@H](c2ccccc2)N(S(=O)(=O)c2ccc(C)cc2)[C@H]1c1cccc(OC)c1`, the composite z-score came out at 0.389 in [1]; 0.708 in [2]; 0.244 in [3]; 0.425 in [5]; 0.897 in assay [6]; 0.197 in assay [7]. Besides, the composite z-score in assay [8] came out at 0.549; in assay [9], 0.135; in [10], 0.949; in [11], 1.09; in assay [13] it was 0.177; in [14], 0.0295. The composite z-score in [15] stood at 0.622; in assay [16], 0.0422; in [17], 0.0898; in [18], 0.266; in [19], 0.854; in [20] it was 1.3. The z-score is -0.937 (inactive) in assay [4] and -1.96 in [12].

The values above are taken from PubChem BioAssay.
